ABCB6 inh 2 – human ABCB6 transporter inhibition. AID 602162. fluorescence ratio to DMSO, % at 10 µM. K562-ABCB6 porphyrin accumulation, flow cytometry, 1 h; hits give low values. hit rate 0.19% among 360,000;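 active means fluorescence ratio to DMSO below 75%, the collection mean minus 3 SD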;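 further: signal is porphyrin accumulated inside mitochondria; 100% equals median channel fluorescence of DMSO control wells; lower ratio means ABCB6 inhibition with less porphyrin fluorescence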
Target sequence (Q9NP58 whole entry, looked up): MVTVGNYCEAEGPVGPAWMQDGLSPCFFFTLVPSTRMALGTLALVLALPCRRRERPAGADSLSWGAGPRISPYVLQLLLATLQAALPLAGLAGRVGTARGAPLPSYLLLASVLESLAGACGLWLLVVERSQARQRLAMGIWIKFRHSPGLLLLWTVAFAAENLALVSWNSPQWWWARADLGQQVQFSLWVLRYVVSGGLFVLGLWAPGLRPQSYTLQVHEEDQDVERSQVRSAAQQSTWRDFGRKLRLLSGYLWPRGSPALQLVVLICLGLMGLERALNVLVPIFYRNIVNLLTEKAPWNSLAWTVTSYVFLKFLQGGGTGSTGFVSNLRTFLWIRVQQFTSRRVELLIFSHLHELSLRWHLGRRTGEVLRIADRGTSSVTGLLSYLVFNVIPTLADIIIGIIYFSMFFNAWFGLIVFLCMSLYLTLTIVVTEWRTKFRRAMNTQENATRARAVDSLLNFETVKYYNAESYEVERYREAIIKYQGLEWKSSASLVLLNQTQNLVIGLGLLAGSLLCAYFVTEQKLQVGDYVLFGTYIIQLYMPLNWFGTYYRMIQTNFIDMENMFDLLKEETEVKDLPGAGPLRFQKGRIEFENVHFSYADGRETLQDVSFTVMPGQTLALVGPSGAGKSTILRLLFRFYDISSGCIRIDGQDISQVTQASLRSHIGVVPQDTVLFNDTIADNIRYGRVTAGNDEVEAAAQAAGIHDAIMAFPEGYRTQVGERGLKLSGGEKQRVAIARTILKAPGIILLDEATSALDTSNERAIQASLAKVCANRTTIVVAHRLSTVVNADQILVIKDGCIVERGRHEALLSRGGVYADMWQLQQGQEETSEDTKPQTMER
Exocytosis inh – lytic granule exocytosis inhibition | inhibition, % at 10 µM | hit rate 0.66% among 360,000 | AID 651702 | TALL-104 LAMP-1 surface exposure, flow cytometry; cells stimulated with thapsigargin and PMA;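 active means inhibition above about 55%, limit read from the data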
rCAG binder – molecules binding r(CAG) RNA repeats; hit rate 1.3% among 370,000; inhibition, % at 3 µM; r(CAG) RNA repeat, TO-PRO-1 dye displacement fluorescence;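 active means inhibition above the plate cutoff, the mean of all test compounds on that plate plus 3 SD, cut at about 35% in these data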;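 further: 0% = DMSO alone and 100% = 100 µM mitoxantrone as full dye displacement; higher means more dye released from RNA so lower well fluorescence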
PG9 Ab binder – binds the HIV-1 gp120 antibody PG9; inhibition, % at 6.7 µM; TR-FRET gp120-PG9 antibody binding; hit rate 0.43% among 360,000; in the data active means inhibition above about 8.5%
rCAG bind conf – r(CAG) RNA repeat binding, confirmation; inhibition, % at 3 µM; TO-PRO-1 dye displacement fluorescence; hit rate 70% among 4,300; shares compounds with rCAG binder;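 active means inhibition above a per-plate cutoff, the mean inhibition of sample wells plus 3 SD, cut at about 35% in these data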;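 further: loss of TO-PRO-1 fluorescence as compound displaces dye from 1x1 AA loop RNA; 0% = DMSO only wells and 100% = 100 µM mitoxantrone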
dCAG dye counter – disrupts DNA CAG TO-PRO-1 complex, flagging rCAG hits; shares compounds with rCAG binder; d(CAG) DNA oligo TO-PRO-1 dye displacement, fluorescence; inhibition, % at 3 µM; hit rate 94% among 4,300;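 active means inhibition above its plate's cutoff, the mean test-well inhibition plus 3 SD, cut at about 4.8% in these data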;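 further: 0% = DNA dye mix with DMSO and 100% = 100 µM mitoxantrone; hits displace the dye from DNA and so lower well fluorescence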
Numbers without * were called inactive. An excerpt weighted towards active compounds, which were near 2.5% of everything screened.

What do the screens show for `C[C@@H]1CN([C@H](C)CO)C(=O)c2cc(NS(=O)(=O)c3ccccc3)ccc2O[C@@H](C)CCCCO[C@@H]1CN(C)Cc1ccc(Cl)c(Cl)c1`?
rCAG binder: 6; PG9 Ab binder: -1

How did CCCCOc1ccc(C(=O)Oc2cc(C)[nH]c(=O)c2[N+](=O)[O-])cc1 do in these assays?
ABCB6 inh 2: 106; Exocytosis inh: -2; rCAG binder: 3; PG9 Ab binder: 0

What do the screens show for `Fc1ccc(-c2nc3c4ccccc4ccn3c2Cc2cccc(Cl)c2)cc1`?
ABCB6 inh 2: 109; Exocytosis inh: -8; rCAG binder: 4; PG9 Ab binder: 1

What do the screens show for `O=C(O)c1ccccc1-n1ncc2c1/C(=C/c1ccc(Cl)cc1)CC2`?
rCAG binder: 38*; PG9 Ab binder: -2; rCAG bind conf: 34; dCAG dye counter: 11*

How did C=CCOC(=O)c1cc(-c2ccc(/C=C3\C(=O)NC(=O)C(C#N)=C3C)o2)ccc1Cl do in these assays?
ABCB6 inh 2: 81; Exocytosis inh: -1; rCAG binder: 63*; PG9 Ab binder: -1; rCAG bind conf: 87*; dCAG dye counter: 51*

Results for COc1ccc(CN(C)S(=O)(=O)c2nnc(NC(=O)c3cccc(F)c3)s2)cc1 ?
ABCB6 inh 2: 97; Exocytosis inh: 6; rCAG binder: 41*; PG9 Ab binder: 1; rCAG bind conf: 64*; dCAG dye counter: 25*

How did C[C@@H]1CN([C@@H](C)CO)C(=O)CCCn2nncc2CO[C@H]1CN(C)C(=O)Nc1cccc(Oc2ccccn2)c1 do in these assays?
ABCB6 inh 2: 99; Exocytosis inh: -6; rCAG binder: 1; PG9 Ab binder: 0

What do the screens show for `COc1cc([N+](=O)[O-])cc(/C=N/NC(=O)C(C)Nc2ccccc2C)c1O` (stereo unspecified)?
ABCB6 inh 2: 100; Exocytosis inh: -1; rCAG binder: 36*; PG9 Ab binder: -4; rCAG bind conf: 29; dCAG dye counter: 10*

What do the screens show for `O=C(NC(=S)Nc1ccc(Cl)c(C(=O)O)c1)c1cccc(COc2ccccc2)c1`?
ABCB6 inh 2: 100; Exocytosis inh: 7; rCAG binder: 71*; PG9 Ab binder: -1; rCAG bind conf: 67*; dCAG dye counter: 30*

Results for N#C/C(=N\Nc1ccc(Cl)c(Cl)c1)C(=O)C1CC1 ?
ABCB6 inh 2: 98; Exocytosis inh: 18; rCAG binder: 52*; PG9 Ab binder: 1; rCAG bind conf: 55*; dCAG dye counter: 17*

Results for CCC(C(=O)O)n1nnc(-c2ccc(OCc3ccccc3)c(OC)c2)n1 (stereo unspecified) ?
rCAG binder: 1; PG9 Ab binder: 0

How did CCc1nc2ccc(C(=O)Nc3cccc(OCC(=O)N(C)C)c3)cn2c1N(C)C(=O)c1ccncc1 do in these assays?
ABCB6 inh 2: 103; Exocytosis inh: -4; rCAG binder: -1; PG9 Ab binder: 0

Results for Cc1cc(C(=O)OCC(=O)NC2CCCCC2C)c2ccccc2n1 (stereo unspecified) ?
ABCB6 inh 2: 93; Exocytosis inh: -13; rCAG binder: 0; PG9 Ab binder: 1

Results for CCN(CC)S(=O)(=O)c1ccc(NC(=O)c2ccc(Sc3nncn3C)c([N+](=O)[O-])c2)cc1 ?
ABCB6 inh 2: 98; Exocytosis inh: -2; rCAG binder: 36*; PG9 Ab binder: -2; rCAG bind conf: 13; dCAG dye counter: 5.8*

How did O=C(N/N=C/c1ccc(O)c([N+](=O)[O-])c1)C(O)(c1ccccc1)c1ccccc1 do in these assays?
ABCB6 inh 2: 105; Exocytosis inh: -15; rCAG binder: 26; PG9 Ab binder: -3

Results for Cn1c(SCC(=O)Nc2cccc3ccccc23)nc(O)cc1=O ?
ABCB6 inh 2: 97; Exocytosis inh: 2; rCAG binder: 41*; PG9 Ab binder: -2; rCAG bind conf: 10; dCAG dye counter: 4

Results for CC(=O)CSc1nsc(SCC(C)=O)c1C#N ?
ABCB6 inh 2: 98; Exocytosis inh: 3; rCAG binder: 35*; PG9 Ab binder: -2; rCAG bind conf: 38*; dCAG dye counter: 18*

What do the screens show for `CNc1ccc(/C=C(\CCC(=O)O)c2nc3ccccc3s2)cc1[N+](=O)[O-]`?
ABCB6 inh 2: 98; Exocytosis inh: 0; rCAG binder: 78*; PG9 Ab binder: -4; rCAG bind conf: 82*; dCAG dye counter: 39*

How did Cc1ccc(S(=O)(=O)N2CCN(Cc3nc4sc(C)c(C)c4c(=O)[nH]3)CC2)cc1 do in these assays?
ABCB6 inh 2: 103; Exocytosis inh: -5; rCAG binder: 1; PG9 Ab binder: 1

What do the screens show for `Cc1ccccc1S(=O)(=O)NC(=O)C1(C)CCN1C(=O)Cc1ccc(C(C)(C)C)cc1` (stereo unspecified)?
ABCB6 inh 2: 97; Exocytosis inh: -7; rCAG binder: 40*; PG9 Ab binder: 0; rCAG bind conf: 33; dCAG dye counter: 8.7*

How did O=C(COC(=O)c1c2c(nc3ccccc13)/C(=C/c1ccco1)CC2)NC1CCCC1 do in these assays?
ABCB6 inh 2: 101; Exocytosis inh: -1; rCAG binder: 68*; PG9 Ab binder: 1; rCAG bind conf: 60*; dCAG dye counter: 34*

How did O=C(O)c1cccc(S(=O)(=O)N(Cc2ccccc2)c2ccc(Cl)cc2)c1 do in these assays?
ABCB6 inh 2: 102; Exocytosis inh: 5; rCAG binder: 38*; PG9 Ab binder: 0; rCAG bind conf: 41*; dCAG dye counter: 12*

Results for N=C1/C(=C\c2ccc(OC(=O)c3ccco3)cc2)C(=O)N=C2SC(N3CCCCC3)=NN12 ?
ABCB6 inh 2: 100; Exocytosis inh: 1; rCAG binder: 40*; PG9 Ab binder: -1; rCAG bind conf: 33; dCAG dye counter: 11*

Results for CCc1cc(C(=O)N=Nc2c(O)[nH]c3ccc([N+](=O)[O-])cc23)c2ccccc2n1 ?
ABCB6 inh 2: 104; Exocytosis inh: -6; rCAG binder: 42*; PG9 Ab binder: -2; rCAG bind conf: 35*; dCAG dye counter: 22*

Results for CC(=O)c1ccc(NS(=O)(=O)c2cccc(C(=O)Nc3ccccc3C(=O)O)c2)cc1 ?
ABCB6 inh 2: 95; Exocytosis inh: -2; rCAG binder: 49*; PG9 Ab binder: -3; rCAG bind conf: 29; dCAG dye counter: 6.4*

How did O=C1ON=C(c2ccccc2)/C1=C\c1ccco1 do in these assays?
ABCB6 inh 2: 90; Exocytosis inh: -7; rCAG binder: 26; PG9 Ab binder: -1

Results for CCc1nc2ccc(C(=O)NCCN3CCOCC3)cn2c1N(C)Cc1ccc(OC)cc1 ?
ABCB6 inh 2: 97; Exocytosis inh: -10; rCAG binder: -1; PG9 Ab binder: 0

Results for CCOc1ccc(C2C3=C(Nc4nc(N)[nH]c(=O)c42)c2ccccc2C3=O)cc1 (stereo unspecified) ?
ABCB6 inh 2: 98; Exocytosis inh: 5; rCAG binder: 66*; PG9 Ab binder: -8; rCAG bind conf: 53*; dCAG dye counter: 35*

How did NC(=O)CC(NC(=O)Cc1ccc(Cl)cc1)c1ccc(NCCOc2ccccc2)c([N+](=O)[O-])c1 (stereo unspecified) do in these assays?
ABCB6 inh 2: 102; Exocytosis inh: -5; rCAG binder: 9; PG9 Ab binder: 1

Source: PubChem (several laboratories)
